Reference: the supplement of paper PMC8866396
± gives the standard deviation of the averaged measurements.

Tested on: IL-6-GFP PC-9GR
Assay: cell viability (CCK-8 OD) relative to DMSO control (fraction of control); higher = more viable cells
Settings: compound concentration: 10 uM; treatment time: 48 h
Procedure, shortened: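 PC-9 and PC-9GR lung cancer cells expressing lentiviral IL-6-GFP were plated at 3000 cells/well in 96-well plates and treated for 48 h with each library compound at a final 10 μM. Viability was determined by CCK-8 absorbance as a ratio of each well's optical density to the vehicle control well.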

SMILES	cell viability
O=C(O)c1ccccc1OP(=O)(O)O [Fosfosal]	0.943 ± 0.088
Cc1cc2c(C(N)=O)cccc2n1-c1nc2c(c(NCc3ccccc3)n1)COCC2	0.204 ± 0.1
NC(=S)N/N=C/c1ncccc1N [Triapine]	0.255 ± 0.16
COc1cc(C2c3cc4c(cc3C(OC3OC5COC(c6cccs6)OC5C(O)C3O)C3COC(=O)C23)OCO4)cc(OC)c1O (configuration not stated) [Teniposide]	0.0642 ± 0.047
COc1ccc2c(c1)nc(S(=O)Cc1ncc(C)c(OC)c1C)[n]2[Na] (configuration not stated) [Omeprazole Sodium]	0.872 ± 0.13
CCOC(=O)N1CCC(=C2c3ccc(Cl)cc3CCc3cccnc32)CC1 [Loratadine]	1.12 ± 0.032
CNC(=O)C(NC(=O)C(CC(C)C)C(O)C(=O)NO)C(C)(C)C (configuration not stated) [Marimastat (BB-2516)]	0.915 ± 0.038
